Measured values as given in PubChem BioAssay (EPA / NIEHS).
Records with an inconclusive call do not appear. Activity calls are given as the source filed them. The calls were made as follows: active = hit-call score of the fitted dose curve at least 0.9, where 1 is the maximum; inconclusive = response in the unintended direction; inactive = score below 0.9.

Assay: ACEA_AR_antagonist_AUC_viability: ACEA Biosciences xCELLigence Real-Time Cell Analysis on Androgen Receptor Antagonism for Viability (AID 2283776);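 also: area under impedance growth curve at 80 h after dosing as viability; hits lower the growth signal relative to DMSO meaning cytotoxicity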
Description: ACEA_AR_antagonist is a cell-based, single-readout assay that uses 22Rv1, a human prostate cancer cell line, with measurements taken at 80 hours after chemical dosing in a 384-well plate, although TO5 and TO6 (mc0.srcf) used a 96-well plate. Differences in plate size can be ignored given data normalization.ACEA_AR_80hr is one of two assay component(s) measured or calculated from the […] assay. It is designed to make measurements of real-time cell-growth kinetics, a form of growth reporter, as detected with electrical impedance signals by Real-Time Cell Electrode Sensor (RT-CES) technology.Data from the assay component ACEA_AR_antagonist_AUC_viability was analyzed in the positive analysis fitting direction relative to DMSO as the negative control and baseline of activity. Using a type of growth reporter, loss-of-signal activity can be used to understand changes in the viability. Furthermore, this assay endpoint can be referred to as a secondary readout, because this assay has produced multiple assay endpoints where this one serves a viability function. To generalize the intended target to other relatable targets, this assay endpoint is annotated to the cell cycle intended target family, where the subfamily is cytotoxicity.
The xCELLigence system Multi-E-Plate stations were used to measure the time-dependent response to chemicals. Each compound was tested in an eight-point, 1:4 serial dilution series starting at a maximum final concentration of 100 uM. A maximum starting concentration of 0.5% DMSO was present in the 100 uM chemical samples and was diluted along with the test article dilution series. The screen was performed in biological duplicate using two separate, 96-well, E-Plates 96 for each dilution series (n = 2). Positive controls (MG132 and testosterone) and a negative control (assay media) were tested in quadruplicate on each testing plate. Then, 0.5% and 0.125% DMSO were tested in duplicates in each plate to serve as solvent controls for the 2 highest concentrations of testing compounds: 100 uM and 25 uM. Reference compounds were tested with 8 concentrations with 1:5 serial dilutions. All screening was carried out by ACEA Biosciences, Inc. (San Diego, CA). 22Rv1 cells purchased from ATCC were maintained in media supplemented with 10% fetal bovine serum (FBS). Before screening, 22Rv1 cells were preconditioned in assay medium. Cells were then detached and seeded in E-Plates 96 in assay medium. After overnight monitoring of growth once every hour, compounds were added to […] cells and remained in the medium until the end of the experiment. Cellular responses were then recorded once every 5 min for the first 5 h, and once every hour for an additional 100 h.

Structure (SMILES)	AC50	outcome
Nc1ccc(Nc2ccccc2)cc1	87.5 µM (active)	
CC(=O)OCCC(C)C		inactive
CC(C)=CCC/C(C)=C\CO		inactive
O=C1CCCCCN1		inactive
CCC(C)(C)C(=O)O[C@H]1C[C@@H](C)C=C2C=C[C@H](C)[C@H](CC[C@@H]3C[C@@H](O)CC(=O)O3)[C@H]21	32.1 µM (active)	
COc1ccc2sc(C(=O)Nc3nnn[nH]3)c(OC(C)C)c2c1	12.9 µM (active)	
CC(C)c1cccc(C(C)C)c1N1C(=O)c2ccc(O)cc2C1=O	17.6 µM (active)	
COc1cccc(-c2ccc(/C=C\CN3CCCCCC3)cc2Cl)c1	45.2 µM (active)	
C1=CCCC=CCCC=CCC1		inactive
COc1ccc(/C=C/S(=O)(=O)NC(=O)c2ccc(C)cc2Cl)cc1	22.7 µM (active)	
Cc1[nH]cnc1C[C@H]1CCc2c(C)c3ccccc3n2C1=O	50.1 µM (active)	
CCOC(=O)CC(CC(=O)OCC)(OC(C)=O)C(=O)OCC		inactive
O=C(O)c1cccc(N(Cc2cccnc2)c2ccc(OC(F)F)c(OC(F)F)c2)c1	76.9 µM (active)	
CC(C)CCCCCCCOC(=O)CCCCC(=O)OCCCCCCCC(C)C		inactive
O=C(O)CCN(C1(C(=O)NO)CCCC1)S(=O)(=O)c1ccc(Oc2ccc(F)cc2)cc1		inactive
O=c1[nH]c2ccc(S(=O)CCN3CCC(Cc4ccc(F)cc4)CC3)cc2o1 (stereo not given)		inactive
Cn1c(=O)cc(Oc2ccc(F)cc2F)c2cnc(NCC(C)(C)O)nc21		inactive
CCN(C(=O)c1cc(C)cc(OC[C@H](C)Nc2ccncc2)c1)C(C)C	11.2 µM (active)	
Clc1nc(Cl)c(Cl)c(Cl)c1Cl	50 µM (active)	
Cc1ccc(S(=O)(=O)O)cc1C		inactive

Structure (SMILES)	AC50	outcome
O=C1OC(=O)C2C3C=CC(C3)C12 (stereo not given)		inactive
O=C(O)c1cc(N=Nc2ccc(S(=O)(=O)Nc3ccccn3)cc2)ccc1O		inactive
C=CC(=C)CCC=C(C)C		inactive
Cn1cnc([N+](=O)[O-])c1Sc1ncnc2nc[nH]c12	1.52 µM (active)	
CN(C)c1ccc(Cc2ccc(N(C)C)cc2)cc1	50 µM (active)	
CC(C)CCO		inactive
CC(C)(O)c1coc(S(=O)(=O)NC(=O)Nc2c3c(cc4c2CCC4)CCC3)c1		inactive
Cn1c(=O)c2c(ncn2C)n(C)c1=O		inactive
CCCCCCCCO		inactive
CC(C)CCCCCCOC(=O)c1ccc(C(=O)OCCCCCCC(C)C)c(C(=O)OCCCCCCC(C)C)c1		inactive
On1ccccc1=S	50 µM (active)	
O=C1CCC(N2C(=O)c3ccccc3C2=O)C(=O)N1 (stereo not given)		inactive
CC(O)CN(CCN(CC(C)O)CC(C)O)CC(C)O (stereo not given)		inactive
CCCCCCCCCCCCCCCO	89.4 µM (active)	
CCOc1cccc(-n2cc(C(=O)N3CCN(c4cc(C(=O)O)c5ccccc5c4)CC3)nc2-c2ccc(C)cc2)c1	11.5 µM (active)	
O=C(O)c1cccc(Oc2ccccc2)c1		inactive
O=c1n(CC2CO2)c(=O)n(CC2CO2)c(=O)n1CC1CO1 (stereo not given)	1.02 µM (active)	
CCCN(C1CCN(C(=O)C2CCNCC2)CC1)[C@@H]1CCc2ccc(OC)cc2C1	50 µM (active)	
COC(=O)c1c(Cl)c(Cl)c(C(=O)OC)c(Cl)c1Cl	50 µM (active)	
O=C(NS(=O)(=O)/C=C/c1ccccc1)c1ccc(F)cc1Cl	13.1 µM (active)	
